From PubChem BioAssay (NCATS)
Results filed as inconclusive are left out. Calls of active or inactive are those of the source. Unless noted, the call rests on the fitted dose curve; in most records, active means well fitted curve in the direction sought with a large enough effect; inconclusive means small, poorly fitted or top-dose-only effect, or another doubt; inactive means no such curve, though single readings can be large; an effect the other way counts as inactive or inconclusive.

Key:
[1] = Cell Viability - LYMP2-024 (AID 988); further: potency means the concentration at half of the fitted maximal effect; nearly all actives have a fitted effect of over 60% in size
In short: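 Human lymphoblastoid LYMP2-024 cells (2500/well) rested 5 hr, then treated with compound for 24 hr at 37 C in complete medium. Viability was measured as intracellular ATP by CellTiter-Glo luminescence. AC50 values came from Hill-equation fits.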

[2] = Cell Viability - LYMP2-026 (AID 989); further: on the % scale 0 is the no-effect control and ±100 the full control effect; nearly all actives have a fitted effect of over 50% in size
In short: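 Human lymphoblastoid LYMP2-026 cells, 2500/well, exposed to compound 24 h at 37 C in complete medium. Viability as intracellular ATP by CellTiter-Glo luminescence; AC50 from Hill fits of qHTS concentration-response.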

[3] = target: Alpha-galactosidase A (Homo sapiens) (UniProt P06280); test: Counterscreen for Glucocerebrosidase Inhibitors: qHTS Assay for Human alpha-Galactosidase at pH 4.5 (AID 992); further: 0% is about no effect
Chain of Alpha-galactosidase A (Homo sapiens) (P06280 whole entry, looked up): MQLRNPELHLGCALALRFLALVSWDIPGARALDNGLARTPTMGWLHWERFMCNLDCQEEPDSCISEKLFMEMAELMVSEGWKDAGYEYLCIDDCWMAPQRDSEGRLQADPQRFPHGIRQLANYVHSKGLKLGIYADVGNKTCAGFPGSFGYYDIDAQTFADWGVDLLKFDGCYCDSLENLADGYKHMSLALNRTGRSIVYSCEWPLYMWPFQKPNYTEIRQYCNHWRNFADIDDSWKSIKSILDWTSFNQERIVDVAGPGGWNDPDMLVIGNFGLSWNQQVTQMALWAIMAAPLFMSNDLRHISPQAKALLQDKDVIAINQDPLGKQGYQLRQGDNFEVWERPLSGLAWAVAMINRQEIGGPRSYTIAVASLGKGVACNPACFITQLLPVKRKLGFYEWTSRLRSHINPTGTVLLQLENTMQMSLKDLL
In short: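 Read-out is 4-methylumbelliferone fluorescence (365 nm excitation, 440 nm emission) after a pH 10 NaOH/glycine stop. Reactions held 2 nM enzyme and 80 uM substrate at pH 4.5 for 20 min at room temperature.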

[4] = Cell Viability - LYMP1-002 - Assay at 24 hr (AID 993); further: on the % scale 0 is the no-effect control and ±100 the full control effect
In short: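 Human lymphoblastoid LYMP1-002 cells (2500/well) treated 24 h at 37 °C; viability as intracellular ATP by CellTiter-Glo luminescence. Tetraoctylammonium bromide as positive control; AC50 from Hill-equation fits of qHTS concentration-response.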

[5] = Cell Viability - LYMP1-002 - Assay at 40 hr (AID 994);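 further: 0% = DMSO only and full inhibition = 92 µM tetraoctylammonium bromide; nearly all actives have a fitted effect of over 60% in size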
In short: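 LYMP1-002 human lymphoblastoid cells (2500/well, complete medium) were treated with compounds for 40 hr at 37 C. Intracellular ATP was measured by CellTiter-Glo luminescence, and AC50 values came from Hill-equation fits of concentration-response data; tetraoctylammonium bromide was the positive control.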

[6] = target: Alpha-galactosidase (Coffea arabica) (UniProt Q42656); test: Counterscreen for Glucocerebrosidase Inhibitors: qHTS Assay for Coffee Bean alpha-Galactosidase at pH 5.9 (AID 998);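 further: plate controls were uninhibited enzyme for no effect and no-enzyme basal signal for full effect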
Chain of Alpha-galactosidase (Coffea arabica) (Q42656 whole entry, looked up): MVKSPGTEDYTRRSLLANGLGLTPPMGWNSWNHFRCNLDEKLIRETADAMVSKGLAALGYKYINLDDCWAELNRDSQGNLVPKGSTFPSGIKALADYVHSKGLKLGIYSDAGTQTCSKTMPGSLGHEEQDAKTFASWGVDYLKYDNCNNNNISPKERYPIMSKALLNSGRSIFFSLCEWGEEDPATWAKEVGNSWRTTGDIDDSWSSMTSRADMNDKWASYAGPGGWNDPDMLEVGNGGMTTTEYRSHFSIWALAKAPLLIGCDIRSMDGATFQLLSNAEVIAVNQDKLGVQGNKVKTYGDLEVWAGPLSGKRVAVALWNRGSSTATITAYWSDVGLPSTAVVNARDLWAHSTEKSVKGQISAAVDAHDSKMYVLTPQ
In short: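 Green coffee bean enzyme (2 nM final) was incubated with compounds (0.7 nM–77 uM) and 4-methylumbelliferyl alpha-D-galactopyranoside (80 uM) in citrate buffer pH 5.9, 20 min at room temperature. High-pH stop; fluorescence 365/440 nm; AC50 from Hill fits.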

[7] = Validation of Assay for Modulators of Lamin A Splicing (AID 1459; active means well fitted curve in the direction sought with a large enough effect in the signal ratio; the % refers to the signal ratio;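 further: cells exposed to compound for two days before reading; 0% is about no effect; ratio rise marks activators and ratio drop marks inhibitors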)
In short: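 Dual-reporter HeLa S3 line (lamin A-EGFP minigene, DsRed2) treated with compounds 48 hrs, 0.5% DMSO final. Endpoint: EGFP/DsRed2 total intensity ratio from laser-scanning microplate cytometry.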

[8] = qHTS Assay for Lipid Storage Modulators (AID 1519; calls by dose curve; on activity change, negative = inhibition: on the % scale 0 is the no-effect control and ±100 the full control effect); conditions: Drosophila S3 cells, BODIPY lipid droplet/cell ratio, laser cytometry, cells loaded with oleic acid; for activity change, negative = inhibition: at 57.5 µM (top of the series)
In short: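 Cells seeded at 5,000 per well were treated with compounds over a concentration series and loaded with oleic acid (400 uM, as added). Lipid droplet fluorescence (488 nm excitation, 500-530 nm channel) was read by laser-scanning cytometry and normalized to 20 uM Triacsin C.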

[9] = target: DNA repair nuclease/redox regulator APEX1 (Homo sapiens) (UniProt P27695); test: qHTS Validation Assay for Inhibitors of the Human Apurinic/apyrimidinic Endonuclease 1 (APE1) (AID 1705; further: potency means the concentration at half of the fitted maximal effect;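 on activity change, negative = inhibition: TAMRA fluorescence gain over two minutes as APE1 cuts a quenched THF abasic duplex; on the % scale 0 is the no-effect control and ±100 the full control effect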)
Chain of DNA repair nuclease/redox regulator APEX1 (Homo sapiens) (P27695 whole entry, looked up): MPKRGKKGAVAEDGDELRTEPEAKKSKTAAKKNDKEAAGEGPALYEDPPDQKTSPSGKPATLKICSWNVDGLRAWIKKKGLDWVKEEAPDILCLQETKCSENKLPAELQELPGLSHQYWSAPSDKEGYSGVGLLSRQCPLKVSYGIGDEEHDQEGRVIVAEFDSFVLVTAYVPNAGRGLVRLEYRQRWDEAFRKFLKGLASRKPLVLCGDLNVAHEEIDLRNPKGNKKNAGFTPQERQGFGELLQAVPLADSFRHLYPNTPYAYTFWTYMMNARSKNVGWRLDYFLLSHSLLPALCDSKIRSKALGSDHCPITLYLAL
In short: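 Substrate: 50 nM final fluorophore/quencher THF-abasic duplex. Enzyme preincubated with compounds 15 min, RT. Progress derived from fluorescence difference, third minus first kinetic read.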

[10] = Counterscreen for APE1 Inhibitors: Fluorescent Dye Displacement Validation Assay (AID 1707); further: potency means the concentration at half of the fitted maximal effect;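 on activity change, negative = inhibition: plate controls were ThO with dsDNA and no compound for no effect and ThO without dsDNA for full effect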
In short: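 ThO 250 nM + dsDNA 50 nM (THF abasic site, 5'-TAMRA), Tris-HCl pH7.5/50mM NaCl/2 mM MgCl2/0.01% Tween-20; compounds pin-transferred; ex 480/em 540 nm endpoint. Neutral = no compound; no-DNA ThO wells = negative control.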

[11] = target: Endonuclease 4 (Escherichia coli (strain K12)) (UniProt P0A6C1); test: Counterscreen for APE1 Inhibitors: qHTS Validation Assay for Inhibitors of Endonuclease IV (AID 1708); further: on the % scale 0 is the no-effect control and ±100 the full control effect
In short: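 Concentration-response counterscreen run identically to the APE1 assay: 15 min room-temperature preincubation of 2 nM enzyme with compound, reaction started with 50 nM quenched abasic DNA, progress taken from kinetic fluorescence.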

[12] = qHTS for differential inhibitors of proliferation of Plasmodium falciparum line 7G8 (AID 1815);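 further: parasite growth measured after three days of incubation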; further: potency means the concentration at half of the fitted maximal effect;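 on activity change, negative = inhibition: plate controls were vehicle wells for no effect and reference inhibitor wells for full effect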
[13] = qHTS for differential inhibitors of proliferation of Plasmodium falciparum line GB4 (AID 1816); conditions: Potency: Plasmodium falciparum GB4 proliferation inhibition;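 further: parasite growth measured after 72 h incubation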; further: potency means the concentration at half of the fitted maximal effect;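 on activity change, negative = inhibition: 0% = vehicle DMSO and -100% = reference inhibitor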
[14] = qHTS for differential inhibitors of proliferation of Plasmodium falciparum line 3D7 (AID 1876); further: potency means the concentration at half of the fitted maximal effect
[15] = qHTS for differential inhibitors of proliferation of Plasmodium falciparum line D10 (AID 1877);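 further: parasites grown with compound for 72 h before DNA staining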; further: potency means the concentration at half of the fitted maximal effect;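 on activity change, negative = inhibition: plate controls were vehicle wells for no effect and reference inhibitor wells for full effect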
[16] = qHTS for differential inhibitors of proliferation of Plasmodium falciparum line Dd2 (AID 1882); conditions: Potency: Plasmodium falciparum Dd2 proliferation inhibition; further: nearly all actives have a fitted effect of over 65% in size; further: potency means the concentration at half of the fitted maximal effect;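 on activity change, negative = inhibition: plate controls were DMSO vehicle for no effect and 0.29 µM artemisinin for full effect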
In short: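 Dd2-infected erythrocytes (0.3% parasitemia, 2.5% hematocrit final) incubated with compound 72 h at 37 C, 5% CO2; lysed with saponin/Triton buffer containing SYBR Green I, incubated overnight in the dark, then read by fluorescence (485/535 nm). Normalized to 0.29 uM artemisinin and DMSO.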

[17] = qHTS for differential inhibitors of proliferation of Plasmodium falciparum line W2 (AID 1883); conditions: Potency: Plasmodium falciparum W2 proliferation inhibition;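 further: parasites grown with compound for 72 h before lysis and staining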; further: potency means the concentration at half of the fitted maximal effect;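 on activity change, negative = inhibition: 0% = vehicle wells and -100% = control inhibitor wells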
[18] = qHTS for differential inhibitors of proliferation of Plasmodium falciparum line HB3 (AID 1886); conditions: Potency: Plasmodium falciparum HB3 proliferation inhibition;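 further: parasites grown with compound for 72 h before SYBR Green readout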; further: potency means the concentration at half of the fitted maximal effect;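 on activity change, negative = inhibition: plate controls were vehicle for no effect and reference inhibitor for full effect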
[19] = qHTS Assay for Modulators of Human Peripheral Myelin Protein 22 (PMP22) Expression/Activity (AID 1967; active means well fitted curve in the direction sought with a large enough effect in the signal ratio; the % refers to the signal ratio;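 further: 0% = untreated cells and 100% end not stated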)
In short: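 Engineered MSC80 cells, Pmp22-promoter green and EF-alpha red luciferase reporters; 24h compound treatment at 37 °C. Concentration-response fits on green, red and ratio signals, each overlap-corrected, with %Activity normalized to untreated wells.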

[20] = target: alpha-glucosidase (Oryza sativa, rice) (UniProt Q653V4); test: Counterscreen for Glucocerebrosidase Inhibitors: qHTS Assay for Rice alpha-Glucosidase at pH 5.0 (AID 997);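 further: 0% = full activity with enzyme and -100% = basal without enzyme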
In short: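 Rice alpha-glucosidase (4 nM final) with 400 uM 4-methylumbelliferyl-alpha-D-glucopyranoside in citrate buffer pH 5.0, 20 min at room temperature, stopped at pH 10; fluorescence 365/440 nm, compounds 0.7 nM–77 uM, AC50 from Hill fits.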

[21] = measured here: cell count channel max response
[22] = measured here: lipid channel max response

O=C1C=CC(=O)C=C1
-25.7%: max response [8, 21]
active: Potency [1] 31.6 µM | Potency [9] 14.1 µM
-24.4%: max response [8, 22]
inactive: Potency [2] | outcome [3] | Potency [4] | Potency [5] | outcome [6] | outcome [7] | activity change, negative = inhibition [8] 0.0539% | Potency [10] | Potency [11] | Potency [12] | Potency [13] | Potency [14] | Potency [15] | Potency [16] | Potency [17] | Potency [18] | outcome [19]

CCCN(CCC)CCc1ccc(O)c(O)c1
-5.97%: max response [8, 22]
inactive: outcome [3] | outcome [20] | outcome [6] | outcome [7] | activity change, negative = inhibition [8] -0.321% | Potency [9] | Potency [10] | Potency [11]
-7.51%: max response [8, 21]
active: Potency [12] 12.6 µM | Potency [13] 10 µM | Potency [15] 14.1 µM | Potency [17] 10 µM | Potency [18] 11.2 µM

c1ccc2cc(CC3=NCCN3)ccc2c1
29%: max response [8, 21]
active: Potency [13] 10 µM | Potency [17] 12.6 µM
31.2%: max response [8, 22]
inactive: outcome [3] | outcome [20] | outcome [6] | outcome [7] | activity change, negative = inhibition [8] 1.13% | Potency [9] | Potency [10] | Potency [11] | Potency [14] | Potency [15] | Potency [16] | Potency [18] | outcome [19]

NC(=O)COc1c(F)cc(SCCNS(=O)(=O)c2ccccc2)cc1F
-0.0137%: max response [8, 22]
1.68%: max response [8, 21]
inactive: outcome [3] | outcome [6] | outcome [7] | activity change, negative = inhibition [8] -2.33% | Potency [9] | Potency [10] | Potency [11] | Potency [12] | Potency [13] | Potency [14] | Potency [15] | Potency [16] | Potency [18]

CC(N)Cc1c[nH]c2ccc(OCc3cccs3)cc12 (configuration not stated)
active: Potency [12] 7.94 µM | Potency [13] 7.94 µM | Potency [14] 10 µM | Potency [17] 7.94 µM | Potency [18] 11.2 µM
inactive: outcome [7] | activity change, negative = inhibition [8] -0.884% | Potency [9] | Potency [10]
-46.5%: max response [8, 22]
-45.6%: max response [8, 21]

COC(=O)N1CCN(C(=O)Cc2ccc(Cl)c(Cl)c2)C(CN2CCCC2)C1 (configuration not stated)
7.98%: max response [8, 21]
active: Potency [12] 12.6 µM | Potency [13] 10 µM | Potency [16] 7.94 µM | Potency [17] 2.82 µM
inactive: outcome [7] | activity change, negative = inhibition [8] 0.712% | Potency [9] | Potency [10] | Potency [11]
7.35%: max response [8, 22]

C=CCN1C[C@@H](C)N([C@H](c2ccc(C(=O)N(CC)CC)cc2)c2cccc(OC)c2)C[C@@H]1C
-2.68%: max response [8, 21]
inactive: outcome [7] | activity change, negative = inhibition [8] 2.23% | Potency [10] | Potency [11]
0%: max response [8, 22]
active: Potency [12] 2.82 µM | Potency [13] 3.98 µM | Potency [14] 3.16 µM | Potency [15] 7.08 µM | Potency [16] 8.91 µM | Potency [17] 3.16 µM | Potency [18] 4.47 µM

C[C@H](Cc1ccc2c(c1)OC(C(=O)O)(C(=O)O)O2)NC[C@H](O)c1cccc(Cl)c1
inactive: outcome [7] | Potency [9] | Potency [10] | Potency [11] | Potency [12] | Potency [13] | Potency [14] | Potency [15] | Potency [16] | Potency [17] | Potency [18] | outcome [19]

N#CC(C#N)=Cc1cc(O)c(O)c(O)c1
inactive: outcome [3] | outcome [6] | outcome [7] | Potency [10] | Potency [11]
active: Potency [12] 6.31 µM | Potency [13] 10 µM | Potency [14] 12.6 µM | Potency [15] 12.6 µM | Potency [17] 7.94 µM | Potency [18] 11.2 µM

N[C@@H](CCl)C(=O)O
inactive: outcome [7] | Potency [9] | Potency [10] | Potency [11] | Potency [12] | Potency [13] | Potency [14] | Potency [15] | Potency [16] | Potency [18]

CN(N=O)c1cc(O)ccc1O
active: Potency [10] 14.1 µM
inactive: outcome [3] | outcome [6] | outcome [7] | Potency [11] | Potency [12] | Potency [14] | Potency [15] | Potency [16] | Potency [17] | Potency [18]

C#CCN[C@H](C)Cc1ccccc1
inactive: outcome [7] | Potency [10] | Potency [11] | Potency [12] | Potency [13] | Potency [14] | Potency [15] | Potency [16] | Potency [17] | Potency [18] | outcome [19]

CCCN1CCCC2Cc3[nH]ncc3CC21 (configuration not stated)
inactive: outcome [7] | Potency [9] | Potency [10] | Potency [11] | Potency [12] | Potency [13] | Potency [14] | Potency [15] | Potency [16] | Potency [18] | outcome [19]

NC(N)=NOCC[C@H](N)C(=O)O
inactive: outcome [3] | outcome [20] | outcome [6] | outcome [7] | Potency [10] | Potency [11] | Potency [12] | Potency [13] | Potency [14] | Potency [15] | Potency [16] | Potency [18]

NCCCP(=O)(O)O
inactive: outcome [3] | outcome [6] | outcome [7] | Potency [10] | Potency [11] | Potency [12] | Potency [13] | Potency [14] | Potency [15] | Potency [16] | Potency [17] | Potency [18]

CCOC(=O)c1ncn2c1[C@@H]1CCCN1C(=O)c1cc(OC)ccc1-2
inactive: outcome [7] | Potency [10] | Potency [11] | Potency [13] | Potency [14] | Potency [15] | Potency [16] | Potency [18]
active: Potency [12] 7.94 µM

CCCn1c(=O)c2[nH]c(C3CCCC3)nc2n(CCCOC(=O)c2ccc(S(=O)(=O)F)cc2)c1=O
inactive: outcome [3] | outcome [6] | outcome [7] | Potency [9] | Potency [10] | Potency [11] | Potency [15]
active: Potency [12] 12.6 µM | Potency [17] 11.2 µM

Ic1ccccc1CNC1C2CCN(CC2)C1C(c1ccccc1)c1ccccc1 (configuration not stated)
inactive: outcome [7] | Potency [10] | Potency [11]
active: Potency [12] 7.08 µM | Potency [13] 5.01 µM | Potency [14] 5.01 µM | Potency [15] 11.2 µM | Potency [16] 3.16 µM | Potency [17] 1.41 µM | Potency [18] 11.2 µM

CC(Cc1ccc(OCC(=O)O)cc1)NCC(O)c1cccc(Cl)c1 (configuration not stated)
inactive: outcome [7] | Potency [9] | Potency [10] | Potency [11] | Potency [13] | Potency [14] | Potency [15] | Potency [16] | Potency [17] | Potency [18] | outcome [19]
